Experimental data reported in the supplement of paper PMC8866396.
Where “and” joins values, the source holds several entries; their conditions need not be identical. Equal entries are not always repeated. ± gives the standard deviation of the averaged measurements.

These compounds were tested on IL-6-GFP PC-9 (assay: cell viability (CCK-8 OD) relative to DMSO control (fraction of control); higher = more viable cells). Conditions: compound concentration: 10 uM; treatment time: 48 h.
In short: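 A purchased 510-compound library was screened at a final 10 μM for 48 h against PC-9 and PC-9GR lung cancer cells overexpressing IL-6-GFP via a lentiviral construct, seeded at 3000 cells/well in 96-well plates. GFP imaging was done on a parallel plate set. For viability, CCK-8 absorbance was recorded and each well's optical density was divided by that of the vehicle control well. There were two independent replicates.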

| Compound | cell viability |
| --- | --- |
| COC(=O)c1cc(OC)c2c(c1-c1c(C(=O)OC)cc(OC)c3c1OCO3)OCO2 [Bifendate] | 1.25 ± 0.027 |
| N#CCC(C1CCCC1)n1cc(-c2ncnc3[nH]ccc23)cn1 (stereo not given) | 1.11 and 0.753 |
| O=C(O)c1cc(N=Nc2ccc(S(=O)(=O)Nc3ccccn3)cc2)ccc1O [Sulfasalazine] | 1.22 ± 0.16 |
| Cn1nnc2c(C(N)=O)ncn2c1=O [Temozolomide] | 0.6981 ± 0.0048 |
| CCCCC(CC)CN1CN(CC(CC)CCCC)CC(C)(N)C1 (stereo not given) [Hexetidine] | 1.15 ± 0.07 |
| CC(C)c1nc(CN(C)C(=O)NC(CCN2CCOCC2)C(=O)NC(CCC(Cc2ccccc2)NC(=O)OCc2cncs2)Cc2ccccc2)cs1 (stereo not given) [Cobicistat (GS-9350)] | 1.14 ± 0.22 |
| NC(CO)(CO)CO [Trometamol] | 1.09 ± 0.061 |
| CS(=O)(=O)c1ccc(C(=O)Nc2ccc(Cl)c(-c3ccccn3)c2)c(Cl)c1 [Vismodegib (GDC-0449)] | 0.311 ± 0.32 |
| C=CC1=C(C)c2cc3nc(cc4[nH]c(cc5[nH]c(cc1n2)c(C)c5C=C)c(C)c4CCC(=O)O)C(CCC(=O)O)=C3C [Protoporphyrin IX] | 0.995 ± 0.17 |
| COc1cccc2c1C(=O)c1c(O)c3c(c(O)c1C2=O)CC(O)(C(=O)CO)CC3OC1CC(N)C(OC2CCCCO2)C(C)O1 (stereo not given) [Pirarubicin] | 0.208 ± 0.13 |
| CC1=C(/C=C/C(C)=C/C=C/C(C)=C/C(=O)Nc2ccc(O)cc2)C(C)(C)CCC1 [Fenretinide] | 0.449 ± 0.14 |
| COC1=C(OC)C(=O)C(CCCCCCCCCCO)=C(C)C1=O [Idebenone] | 0.816 ± 0.0099 |
| CC(=O)c1c(C)c2cnc(Nc3ccc(N4CCNCC4)cn3)nc2n(C2CCCC2)c1=O.O=S(=O)(O)CCO | 0.811 ± 0.26 |
| CC(=O)Nc1ccc(CC(=O)O)cc1 [Actarit] | 1.15 ± 0.07 |
| COc1ccc2cc(C(C)C(=O)O)ccc2c1 (stereo not given) [Naproxen] | 1.08 ± 0.16 |
| Cc1ccc(S(=O)(=O)O)cc1.NC(=O)c1cccc2cn(-c3ccc(C4CCCNC4)cc3)nc12 (stereo not given) [Niraparib (MK-4827) tosylate] | 0.916 ± 0.22 |
| O=C(O)Cc1ccccc1Nc1c(Cl)cccc1Cl.OCCN1CCCC1 [Diclofenac Epolamine] | 1.06 ± 0.16 |
| CN(C)C(=O)COC(=O)Cc1ccc(OC(=O)c2ccc(NC(=N)N)cc2)cc1.CS(=O)(=O)O [Camostat Mesilate] | 1.13 ± 0.049 |

| Compound | cell viability |
| --- | --- |
| OCC1OC(c2ccc(F)c(Cc3cc4ccccc4s3)c2)C(O)C(O)C1O (stereo not given) [Ipragliflozin (ASP1941)] | 1.06 ± 0.12 |
| O=C(O)COC(=O)Cc1ccccc1Nc1c(Cl)cccc1Cl [Aceclofenac] | 1.1 ± 0.052 |
| CN1CCC(=C2c3ccccc3CCn3c(C=O)cnc32)CC1 [Alcaftadine] | 1.07 ± 0.21 |
| CC1=C(/C=C/C(C)=C/C=C/C(C)=C/C(=O)O)C(C)(C)CCC1 [Tretinoin] | 1.03 ± 0.15 |
| O=c1ccc2ccc(O)c(O)c2o1 [Daphnetin] | 1.17 ± 0.18 |
| CN(C)c1nc(N(C)C)nc(N(C)C)n1 [Altretamine] | 1.06 ± 0.036 |
| O=c1cc[nH]c(=O)[nH]1 [Uracil] | 0.701 ± 0.11 |
| CN(C)C(=O)c1cc2cnc(Nc3ccc(N4CCNCC4)cn3)nc2n1C1CCCC1 [Ribociclib (LEE011)] | 1.01 ± 0.029 |
| COc1ccc2c(c1)nc(S(=O)Cc1ncc(C)c(OC)c1C)[n]2[Na] (stereo not given) [Esomeprazole sodium] | 0.939 ± 0.16 |
| CC12CCC(CC1=O)C2(C)C (stereo not given) [Camphor] | 0.786 ± 0.061 |
| O=C1Nc2ccccc2/C1=C1\Nc2ccccc2C1=O [Indirubin] | 0.916 ± 0.059 |
| O=S(=O)([O-])CCS.[Na+] [Mesna] | 0.95 ± 0.07 |
| O=C(c1cc(Cc2n[nH]c(=O)c3ccccc23)ccc1F)N1CCN(C(=O)C2CC2)CC1 | 1.16 ± 0.37 |
| COc1cc(C2Oc3ccc(C4Oc5cc(O)cc(O)c5C(=O)C4O)cc3OC2CO)ccc1O (stereo not given) [Silymarin] | 1.21 ± 0.17 |
| CC1CC2C3CC(F)C4=CC(=O)C=CC4(C)C3(F)C(O)CC2(C)C1(O)C(=O)CO (stereo not given) [Diflorasone] | 0.833 ± 0.23 |
| CN(C)C/C=C/C(=O)Nc1cc2c(Nc3ccc(F)c(Cl)c3)ncnc2cc1OC1CCOC1 (stereo not given) [Afatinib (BIBW2992)] | 0.294 ± 0.038 |
| Cc1nnc(C(C)C)n1C1CC2CCC(C1)N2CCC(NC(=O)C1CCC(F)(F)CC1)c1ccccc1 (stereo not given) [Maraviroc] | 0.945 ± 0.17 |
